Data published in paper PMC7862700, “An all-to-all approach to the identification of sequence-specific readers for epigenetic DNA modifications on cytosine”.

Assays:
Assay in all cases: DAPPL (digital affinity profiling via proximity ligation, sequencing); 10 mM Tris-HCl pH 7.5, 50 mM NaCl, 1 mM DTT, 4% glycerol, room temperature, 30 min; GST-TFs on glutathione beads, 16-mer random dsDNA library, 0.1% formaldehyde crosslink after washing; high values mean tight binding
Conditions in all cases: protein: recombinant; tags: N-terminal GST; dsDNA, one strand shown
FLI1 = target: T1, FLI1 (Homo sapiens, UniProt Q01543 1-452)
T1 sequence: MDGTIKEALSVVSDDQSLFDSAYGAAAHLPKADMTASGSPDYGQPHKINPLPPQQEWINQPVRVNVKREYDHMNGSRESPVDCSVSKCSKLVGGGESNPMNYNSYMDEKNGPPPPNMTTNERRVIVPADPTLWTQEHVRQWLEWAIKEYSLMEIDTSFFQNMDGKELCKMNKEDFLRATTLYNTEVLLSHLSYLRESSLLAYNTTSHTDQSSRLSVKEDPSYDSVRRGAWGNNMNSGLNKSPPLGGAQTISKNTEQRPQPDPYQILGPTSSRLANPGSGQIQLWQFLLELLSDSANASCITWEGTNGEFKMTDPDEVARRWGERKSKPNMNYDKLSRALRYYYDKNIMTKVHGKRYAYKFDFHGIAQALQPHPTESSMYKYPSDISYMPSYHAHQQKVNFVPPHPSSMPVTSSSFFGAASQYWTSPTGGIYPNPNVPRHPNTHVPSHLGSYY
Outline: (§1)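 The binding signal reported is, for every hexamer, its read frequency for a factor over its read frequency for the tag-only sample. Reads came from pools of yeast-expressed, GST-fused human transcription factors on glutathione beads, barcoded with DNA and mixed with that sample, which were incubated with 200 nmole of a random double-stranded 16-mer DNA library in Tris/NaCl/DTT/glycerol buffer at room temperature for 30 min. After washing, the pools were crosslinked with 0.1% formaldehyde, proximity-ligated with BsaI/T4 ligase for 1 h at 37 °C, PCR-amplified and sequenced on an Illumina NextSeq500.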

ELK1 = target: T2, ELK1 (Homo sapiens, UniProt P19419 1-428)
T2 sequence: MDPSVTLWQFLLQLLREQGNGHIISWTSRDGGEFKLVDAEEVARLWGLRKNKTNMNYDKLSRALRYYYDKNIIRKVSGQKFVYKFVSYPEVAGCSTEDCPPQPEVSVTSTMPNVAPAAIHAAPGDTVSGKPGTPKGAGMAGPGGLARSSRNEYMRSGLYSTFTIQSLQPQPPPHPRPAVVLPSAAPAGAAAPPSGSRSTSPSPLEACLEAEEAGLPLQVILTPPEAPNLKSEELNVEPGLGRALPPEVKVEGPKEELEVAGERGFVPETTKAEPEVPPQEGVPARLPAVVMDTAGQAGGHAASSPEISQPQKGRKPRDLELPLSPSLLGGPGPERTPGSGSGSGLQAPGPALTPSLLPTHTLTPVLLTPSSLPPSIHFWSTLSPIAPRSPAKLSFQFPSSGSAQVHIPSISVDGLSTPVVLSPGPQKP
Outline: as §1

GABPA = target: T3, GABPA (Homo sapiens, UniProt Q06546 1-454)
T3 sequence: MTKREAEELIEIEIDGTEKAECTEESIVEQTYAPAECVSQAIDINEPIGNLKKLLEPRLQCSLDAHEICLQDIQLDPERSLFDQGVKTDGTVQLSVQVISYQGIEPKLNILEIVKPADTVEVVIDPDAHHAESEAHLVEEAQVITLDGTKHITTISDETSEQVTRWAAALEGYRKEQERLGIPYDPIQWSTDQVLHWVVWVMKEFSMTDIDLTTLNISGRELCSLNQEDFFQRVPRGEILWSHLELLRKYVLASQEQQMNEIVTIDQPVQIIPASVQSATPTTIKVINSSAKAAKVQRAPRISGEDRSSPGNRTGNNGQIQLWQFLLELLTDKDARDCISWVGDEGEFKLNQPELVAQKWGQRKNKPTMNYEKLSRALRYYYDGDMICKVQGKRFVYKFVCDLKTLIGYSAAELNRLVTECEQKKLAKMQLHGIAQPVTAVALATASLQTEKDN
Outline: as §1

ERG = target: T4, ERG (Homo sapiens, UniProt P11308 1-479)
T4 sequence: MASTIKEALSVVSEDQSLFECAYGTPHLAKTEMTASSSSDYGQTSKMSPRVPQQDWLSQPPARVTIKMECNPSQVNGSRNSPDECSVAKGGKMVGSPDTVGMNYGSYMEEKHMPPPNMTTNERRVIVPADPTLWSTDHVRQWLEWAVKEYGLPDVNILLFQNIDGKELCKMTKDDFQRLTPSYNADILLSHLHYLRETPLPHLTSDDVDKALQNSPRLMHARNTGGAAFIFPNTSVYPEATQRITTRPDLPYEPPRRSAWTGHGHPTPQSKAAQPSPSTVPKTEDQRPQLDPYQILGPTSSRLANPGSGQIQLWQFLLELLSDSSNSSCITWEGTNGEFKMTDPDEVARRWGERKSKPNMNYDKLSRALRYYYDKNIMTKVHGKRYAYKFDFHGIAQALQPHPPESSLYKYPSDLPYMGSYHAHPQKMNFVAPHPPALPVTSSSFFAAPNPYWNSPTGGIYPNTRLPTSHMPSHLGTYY
Outline: as §1

ELF1 = ELF1 (Homo sapiens, UniProt P32519 1-619)
Outline: as §1

EHF = target: T5, EHF (Homo sapiens, UniProt Q9NZC4 1-300)
T5 sequence: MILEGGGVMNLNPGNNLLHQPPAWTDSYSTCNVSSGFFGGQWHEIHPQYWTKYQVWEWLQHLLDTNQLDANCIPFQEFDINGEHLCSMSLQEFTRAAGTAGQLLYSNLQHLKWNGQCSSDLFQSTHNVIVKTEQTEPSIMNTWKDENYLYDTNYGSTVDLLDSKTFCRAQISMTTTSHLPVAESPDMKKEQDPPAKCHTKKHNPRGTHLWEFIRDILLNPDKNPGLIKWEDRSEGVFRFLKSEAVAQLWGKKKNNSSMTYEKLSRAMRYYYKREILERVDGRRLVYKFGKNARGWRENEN
Outline: as §1

SPI1 = SPI1 (Homo sapiens, UniProt P17947 1-270)
Outline: as §1

SPIB = SPIB (Homo sapiens, UniProt Q01892 1-262)
Outline: as §1

ELK3 = target: T6, ELK3 (Homo sapiens, UniProt P41970 1-407)
T6 sequence: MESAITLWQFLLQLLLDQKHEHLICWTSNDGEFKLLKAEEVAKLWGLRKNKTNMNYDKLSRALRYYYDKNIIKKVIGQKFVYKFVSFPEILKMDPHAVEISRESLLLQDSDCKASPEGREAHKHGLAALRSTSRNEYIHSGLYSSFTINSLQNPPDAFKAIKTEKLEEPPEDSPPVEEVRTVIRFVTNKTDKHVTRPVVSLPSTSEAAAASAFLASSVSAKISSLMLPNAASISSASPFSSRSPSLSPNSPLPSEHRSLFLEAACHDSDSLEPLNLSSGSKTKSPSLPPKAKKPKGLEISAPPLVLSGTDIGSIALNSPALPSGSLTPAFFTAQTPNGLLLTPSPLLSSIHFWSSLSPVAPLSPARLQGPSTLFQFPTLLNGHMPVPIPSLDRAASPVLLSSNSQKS
Outline: as §1

ELF1, sequence (P32519 whole entry): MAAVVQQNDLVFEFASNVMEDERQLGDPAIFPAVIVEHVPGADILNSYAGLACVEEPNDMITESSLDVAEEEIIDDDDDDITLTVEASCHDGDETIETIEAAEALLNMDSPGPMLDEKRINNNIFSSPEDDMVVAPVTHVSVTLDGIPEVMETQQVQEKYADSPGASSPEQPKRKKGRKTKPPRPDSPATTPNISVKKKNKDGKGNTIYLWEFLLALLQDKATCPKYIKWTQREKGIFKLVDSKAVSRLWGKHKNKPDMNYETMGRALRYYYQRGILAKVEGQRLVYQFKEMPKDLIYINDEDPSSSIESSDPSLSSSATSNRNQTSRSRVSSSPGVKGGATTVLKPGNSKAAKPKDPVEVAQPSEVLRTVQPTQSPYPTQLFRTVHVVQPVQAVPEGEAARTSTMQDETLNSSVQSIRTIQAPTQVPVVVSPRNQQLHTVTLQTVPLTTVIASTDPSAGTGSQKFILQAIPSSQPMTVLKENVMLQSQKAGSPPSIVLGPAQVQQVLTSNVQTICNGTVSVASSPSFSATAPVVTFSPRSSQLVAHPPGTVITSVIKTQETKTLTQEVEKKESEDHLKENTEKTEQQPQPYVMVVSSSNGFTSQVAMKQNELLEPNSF
SPIB, sequence (Q01892 whole entry): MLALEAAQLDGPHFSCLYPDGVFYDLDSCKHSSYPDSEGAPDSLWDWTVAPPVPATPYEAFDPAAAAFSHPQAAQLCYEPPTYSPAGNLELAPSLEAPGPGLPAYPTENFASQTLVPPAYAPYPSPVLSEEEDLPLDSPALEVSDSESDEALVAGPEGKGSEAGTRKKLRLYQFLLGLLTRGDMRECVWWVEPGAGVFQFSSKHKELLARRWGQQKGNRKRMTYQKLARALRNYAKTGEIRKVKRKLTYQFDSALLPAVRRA

For GCTACT, the binding signal (FLI1) was 1.37 fold enrichment (6-mer frequency, TF over GST control), the binding signal (ELK1) was 1.25 fold enrichment (6-mer frequency, TF over GST control) and the binding signal (GABPA) was 1.32 fold enrichment (6-mer frequency, TF over GST control). For the same sequence, the binding signal (ERG) was 1.38 fold enrichment (6-mer frequency, TF over GST control), the binding signal (ELF1) was 1.35 fold enrichment (6-mer frequency, TF over GST control) and the binding signal (EHF) was 1.33 fold enrichment (6-mer frequency, TF over GST control). The binding signal (SPI1) was 1.27 fold enrichment (6-mer frequency, TF over GST control), the binding signal (SPIB) was 1.23 fold enrichment (6-mer frequency, TF over GST control) and the binding signal (ELK3) was 1.29 fold enrichment (6-mer frequency, TF over GST control).
